Measurements: PubChem BioAssay AID686978 (National Center for Advancing Translational Sciences (NCATS), 2013)
Out of some 420,000 compounds screened, about 64,000 (15%) were called active. About 27% were inconclusive and are not listed. Not all results are given here. Unmarked numbers belong to inactive results. Calls follow the shape of the dose curve; as a rule, active = well fitted inhibition curve with a large enough effect; inconclusive = small, poorly fitted or top-dose-only effect; inactive = flat fitted curve, though single readings scatter.

Experiment: qHTS for Inhibitors of human tyrosyl-DNA phosphodiesterase 1 (TDP1): qHTS in cells in absence of CPT; also: nearly all actives have a fitted effect of over 55% in size
Settings: DT40 Tdp1-/- hTDP1 cells, no CPT, ATP luminescence, 48 h; activity change, negative = growth inhibition: at 46.2 µM (top of the series)
Method in brief: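 Growth of hTDP1-complemented DT40 Tdp1-knockout cells is measured by ATP luminescence after at least 48 hr compound exposure at 37 °C, with DMSO substituting for the 20 nM CPT used in the parallel screen.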
% is scaled to controls: 0 for no effect and ±100 for the full control effect; potency is read from the fitted curve at half-maximal effect.

Row | Structure (SMILES) | activity change, negative = growth inhibition | Potency
1 | Cc1ccc(C(=O)CSc2nc3ccccc3c(=O)n2N)o1 | -39.8% | 
2 | Cc1ccccc1CNC(=O)CCC(=O)N1Cc2ccccc2Oc2ncccc21 | -21.1% | 
3 | Cc1ccc(S(=O)(=O)N[C@H](CO)C(C)C)cc1 | -8.67% | 
4 | CCOC(=O)c1[nH]c2c(c1C)C(=O)CC(c1ccc(N(C)C)cc1)C2 (stereo not given) |  | 13 µM (active)
5 | CCCOc1ccc(N2C(=O)CC(N(CCc3ccc(S(N)(=O)=O)cc3)C(C)=O)C2=O)cc1 (stereo not given) | -0.369% | 
6 | COc1ccc(Br)cc1CNC(=O)c1cc(=O)[nH]c2ccc(S(=O)(=O)N3CCCC3)cc12 | -7.47% | 
7 | O=C(NCCN1CCOCC1)c1c(F)c(F)c(F)c(F)c1F | 16.8% | 
8 | CCCCC(c1nnnn1CS(=O)(=O)c1ccc(C)cc1)N1CCC(C(N)=O)CC1 (stereo not given) | -20.1% | 
9 | CCOC(=O)CC1(NC(=O)c2cc(COc3cncc(Cl)c3)on2)CCCCC1 |  | 20.6 µM (active)
10 | COc1ccc(/C=N/N=C2/C(=O)Nc3ccccc32)cc1O | -21.8% | 
11 | Cc1cnc(NC(=O)C2CCCC2)s1 | -8.92% | 
12 | Cc1ccc(C)c(NC(=O)COC(=O)Cn2c(C)csc2=O)c1 | -18.8% | 
13 | COCCCNC(=O)CNC(=S)N(Cc1cc(OC)c(OC)c(OC)c1)C1CCCC1 | 7.92% | 
14 | CCOC(=O)c1cc2ccccc2n1CC(=O)c1ccccc1 | -24.1% | 
15 | CCOC(=O)C1(Cc2cccc(OC)c2)CCN(C(C)CC(C)(C)O)CC1 (stereo not given) | -28.5% | 
16 | Cc1cc(O)ccc1-c1cnc2ccccc2n1 | -24.8% | 
17 | Cc1nc(COc2cc3oc(=O)cc(C)c3cc2Cl)cs1 | -27.1% | 
18 | CCOCCCn1c(NN)nc2ccccc2c1=O | -24.6% | 
19 | Cc1ccc2oc(=O)c3cnn(CC(=O)N4CCCCCC4)c3c2c1 | -15.1% | 
20 | COc1cc2c(C(=O)N(C)c3cc(Cl)ccc3OC)cn(C)c(=O)c2cc1OC | -28.8% | 
21 | CC(=O)c1ccc(NC(=O)COc2ccccc2-c2nc(-c3ccccc3)no2)cc1 | -10.5% | 
22 | CC(C)(C)c1ccc(C(=O)NNC(=O)Cc2ccccc2)cc1 | -23.1% | 
23 | O=C(NN=C1CCC(=NNC(=O)c2cccnc2)CC1)c1cccnc1 | 15% | 
24 | CC(=O)O[C@H]1CC[C@@]2(C)C(=CC[C@@H]3[C@@H]2CC[C@]2(C)C(c4cccnc4)=CC[C@@H]32)C1 | -23.6% | 
25 | CCCCn1c(N)c(N(CCOC)C(=O)COc2c(C)cccc2C)c(=O)[nH]c1=O | -10.6% | 

Row | Structure (SMILES) | activity change, negative = growth inhibition | Potency
26 | O=C1/C(=C\Nc2ccccc2)CCN1c1ncccn1 | -14% | 
27 | CC(C)N(Cc1nnc(-c2ccc(Cl)cc2)o1)C(=O)C1=COCCO1 | -48.1% | 
28 | Cn1c(SCC(=O)N/N=C/c2ccc(O)c(O)c2)nc2ccccc21 |  | 18.4 µM (active)
29 | O=C(Nc1cccnc1)c1ccc(Cl)c([N+](=O)[O-])c1 | -18.2% | 
30 | CC(=NCc1ccco1)C1=C(O)c2ccccc2C1=O | -22.6% | 
31 | CC(=O)C[C@@H]1OC[C@H](C)N1S(=O)(=O)c1ccc(C)cc1 | 1.6% | 
32 | Cc1cccc(N=Nc2c(O)[nH]c3ccc(F)cc23)c1 | -23.1% | 
33 | N#C/C=C1\Sc2ccccc2C(=O)N1CC(=O)N1CCN(S(=O)(=O)c2ccccc2)CC1 | -6.42% | 
34 | O=C(CS(=O)(=O)Cc1ccccc1)Nc1cccnc1 | -9.09% | 
35 | O=C(Nc1nnc(CCc2ccccc2)s1)C1CCCO1 (stereo not given) | -8.27% | 
36 | CCn1nc(C)cc1C(=O)N1CCCC(C(=O)c2cccc(OC)c2)C1 (stereo not given) | -29.3% | 
37 | O=C1C(c2ccccn2)=[N+]([O-])c2ccccc21 | -7.8% | 
38 | Cc1ccc(CSc2nc3ccsc3c(=O)n2CCC(C)C)cc1 |  | 23.1 µM (active)
39 | Cc1ccc2cccc(OCCCOc3ccccc3CO)c2n1 |  | 23.1 µM (active)
40 | Cn1c(-c2ccccc2)c[n+]2c1CCCCC2 | 0.0239% | 
41 | O=C(Nc1ccc([N+](=O)[O-])cc1)OCCc1ccccn1 | -9.24% | 
42 | O=S(=O)(c1ccccc1)N1CCC2(CC1)CN(Cc1nccs1)C2 | -16.2% | 
43 | COCCCNC(=O)Cn1c(=O)n(Cc2ccccc2Cl)c(=O)c2cc(OC)c(OC)cc21 | -12.9% | 
44 | C=CCOC(=O)N1CCC2CC1c1cc(-c3ccc(OC)cc3)ccc12 (stereo not given) |  | 16.4 µM (active)
45 | Cc1csc(-c2coc3cc(O[C@@H]4O[C@H](CO)[C@@H](O)[C@@H](O)[C@H]4O)ccc3c2=O)n1 | 1.27% [at 9.04 µM] | 
46 | COc1ccc(NC(=O)CS(=O)(=O)c2ccccc2)cc1 | 9.07% | 
47 | COc1ccc(Cn2c(=O)c3oc4ccccc4c3n(CC(=O)Nc3ccc(F)cc3F)c2=O)cc1 | -15.4% | 
48 | Cc1ccc(S(=O)(=O)NC[C@H]2O[C@@H](n3cnc4c(N)ncnc43)[C@H](O)[C@@H]2O)s1 | -16.2% | 
49 | COC(=O)c1ccc(CNC(=O)C2CCC(=O)N(Cc3ccccn3)C2)cc1 (stereo not given) | 6.62% | 
50 | CCN(CC(=O)NCCc1ccccc1)S(=O)(=O)c1ccccc1 | -17.2% | 

Row | Structure (SMILES) | activity change, negative = growth inhibition | Potency
51 | Cc1cc2c(cc1S(=O)(=O)CCC(=O)NCc1ccccc1)OCC(=O)N2 | -12.9% | 
52 | C/C(N)=C(\C#N)C(=O)NCCc1ccccn1 | 14.5% | 
53 | Cn1c(Nc2ccccc2)cc(=O)n(C)c1=O | 1.8% | 
54 | CS(=O)(=O)Nc1cccc(C2=NN(S(=O)(=O)c3ccccc3)C(c3cccs3)C2)c1 (stereo not given) | 3.05% | 
55 | Cc1ccc(NC(=O)c2nc(S(=O)(=O)Cc3cccc(C)c3)ncc2Cl)cc1 |  | 0.651 µM (active)
56 | COc1ccc(-n2c(C)cc(C(=O)CN3C(=O)NC4(CCc5ccccc54)C3=O)c2C)cc1 (stereo not given) |  | 18.4 µM (active)
57 | Cc1[nH]n(-c2cccc(Cl)c2)c(=O)c1-c1ccc(Cl)cc1 |  | 16.4 µM (active)
58 | Cc1cc(/C=C2\SC(=O)N(C)C2=O)c(C)n1-c1cccc(C(=O)O)c1 | 8.74% | 
59 | COc1ccc(C(C)(O)c2nc(-c3cc(F)cc(F)c3)cs2)cc1 (stereo not given) |  | 16.4 µM (active)
60 | CC1=CCC2C(=O)N(c3cccc(C(=O)NC(C)c4ccccc4)c3)C(=O)C2C1 (stereo not given) | 7.3% | 
61 | N#C/C(=C(/O)COC(=O)COc1ccc(Cl)cc1)c1nc2ccccc2[nH]1 |  | 4.61 µM (active)
62 | NC(=O)CSc1nnc(NC(=O)c2ccc(Br)o2)s1 | -14.2% | 
63 | CC(C)CCNC(=O)Cn1c(=O)oc2cc(S(=O)(=O)N3CC(C)CC(C)C3)ccc21 (stereo not given) |  | 16.4 µM (active)
64 | C/C(=N/NC(=S)Nc1ccccc1)c1ccc2c(c1)OCO2 |  | 0.517 µM (active)
65 | CC(=O)Nc1ccc(NC(=O)CCN2C(=O)C3CC=CCC3C2=O)cc1 (stereo not given) | 8.23% | 
66 | COCc1c(C(=O)N/N=C\c2cccnc2)nnn1-c1nonc1N | -4.54% | 
67 | COc1ccc(-c2csc3ncnc(N4CCN(S(=O)(=O)c5ccccc5C#N)CC4)c23)cc1 |  | 16.4 µM (active)
68 | O=C(Nc1cccc(-c2nc3ccccc3o2)c1)c1cccc(Br)c1 |  | 20.6 µM (active)
69 | N#Cc1ccc(C2=CC(=O)C[C@H](c3ccc(Cl)cc3)C2)cc1 |  | 14.6 µM (active)
70 | Cc1cccc(NC(=O)C2CCN(S(=O)(=O)c3c(C)noc3/C=C/c3ccco3)CC2)c1 |  | 20.6 µM (active)
71 | O=C(CCSc1ccccc1)NCCSc1ccccn1 | -28.3% | 
72 | CCOc1ccc(C(CC(=O)O)NC(=O)COc2ccccc2)cc1 (stereo not given) | -10% | 
73 | CCOC(=O)c1[nH]c2c(c1-c1ccccc1)C(=O)CC(c1ccc(Cl)cc1)C2 (stereo not given) | -6.33% | 
74 | O=C(O)C1C2C=CC(O2)C1C(=O)Nc1ccccn1 (stereo not given) | -28.6% | 
75 | COc1ccc(NC(=O)Cn2nnc(C(=O)NCCc3ccc(OC)c(OC)c3)c2N)cc1 | 0.857% | 
